Measurements reported in PubChem BioAssay AID1347043 (National Center for Advancing Translational Sciences (NCATS), 2019).
Among all 76,000 compounds or so, about 1,900 (2.5%) were called active. Roughly 5% stayed inconclusive and do not appear here. The sample as a whole holds a higher share of actives than the screen did. A number with no mark means an inactive call. The call rests on the fitted dose curve; in most records, active means well fitted inhibition curve with a large enough effect; inconclusive means small, poorly fitted or top-dose-only effect; inactive means flat fitted curve, though single readings scatter.
Further: nearly all actives have a fitted effect of over 65% in size.
On the % scale 0 is the no-effect control and ±100 the full control effect.

The compounds below were run against Luciferin 4-monooxygenase (Photinus pyralis) (UniProt P08659) (assay: Firefly luciferase inhibition profiling of diverse chemical library using quantitative high-throughput screening). Conditions: purified P. pyralis luciferase, luminescence, biochemical; series mostly up to 115 µM; activity change, negative = inhibition: at the top concentration.
Chain of Luciferin 4-monooxygenase (Photinus pyralis) (P08659 whole entry, looked up): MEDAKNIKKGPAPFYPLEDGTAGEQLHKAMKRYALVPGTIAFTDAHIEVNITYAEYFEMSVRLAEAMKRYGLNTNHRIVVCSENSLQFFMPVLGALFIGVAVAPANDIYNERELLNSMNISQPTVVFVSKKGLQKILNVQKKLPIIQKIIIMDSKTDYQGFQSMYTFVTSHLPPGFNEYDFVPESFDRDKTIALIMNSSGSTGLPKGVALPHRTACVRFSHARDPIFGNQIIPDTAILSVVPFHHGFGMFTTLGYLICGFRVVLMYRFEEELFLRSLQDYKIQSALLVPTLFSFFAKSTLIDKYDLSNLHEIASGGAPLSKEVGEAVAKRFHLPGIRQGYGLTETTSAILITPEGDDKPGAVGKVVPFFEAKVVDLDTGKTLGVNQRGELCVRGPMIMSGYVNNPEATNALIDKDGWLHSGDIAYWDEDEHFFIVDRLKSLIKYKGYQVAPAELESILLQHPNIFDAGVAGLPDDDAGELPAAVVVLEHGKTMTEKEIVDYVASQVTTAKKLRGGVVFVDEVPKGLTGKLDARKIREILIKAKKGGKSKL
Excerpt: Firefly (Photinus pyralis) luciferase is one of the most commonly used transcriptional reporters for a number of reasons. It is considered one of the more dynamically responsive reporters - that is, responsive to changes in reporter transcription - as it requires no post-translational modifications and is enzymatically active directly after protein synthesis (Wood, 1998). Additionally, the half-life of the luciferase protein is short relative to other reporter-gene products (Wood, 1995). Whereas reporters with long half-lives potentially allow for increased signal due to accumulation of reporter-gene product, once accumulated in the cell, dynamic changes in reporter-gene expression may be difficult to detect(Fan and Wood, 2007; Almond et al., 2004). It has been shown that wild-type P. pyralis luciferase has a half-life of approximately four hours in mammalian cells (Thompson et al., 1991). Firefly luciferase reporter-gene assays are also generally considered one of the most sensitive assay types (Wood, 1995; Wood, 1998). Although light produced in a bioluminescence reaction is of lower intensity than that produced during fluorescence emission, this is offset by little to no background light inherent to luminescent assays. Thus the luciferase reporter can be expressed at much lower levels than fluorescent proteins while still providing robust signal. However, it was initially observed, in 1991, by Thompson et al., that compounds that resemble the substrates of firefly luciferase (FLuc) can act as competitive inhibitors of the enzyme, and that these compounds, upon interaction with luciferase in the cell, can actually stabilize the protein and increase its half-life. Accumulated intracellular FLuc protein can be measured as an increase in luminescence signal, upon addition of detection reagents (which contain high concentrations of FLuc substrates) commonly used in high-throughput screening. In cell-based reporter gene assays that use FLuc as the reporter gene to quantitate the potential influence of a given compound against the target biology, this apparent increase in luminescence can mistakenly be interpreted as identification of a compound that is active against the target of interest. FLuc inhibitory compounds that stabilize the FLuc protein will give an identical read-out, making it difficult to distinguish compounds that are active against the target from those active against FLuc. In summary, the results generated here constitutes a valuable resource for the scientific community and provides insight on identifying compounds with inhibitory activity for the commonly-used reporter, firefly luciferase. References: -Almond, B., Zdanovsky, A., Zdanovskaia, M., Ma, D., Stecha, P., Paguio, A., Garvin, D., and Wood, K. (2004). Introducing the Rapid Response Reporter Vectors. Promega Notes 87, 18-22. -Fan, F., and Wood, K.V. (2007). Bioluminescent assays for high-throughput screening. Assay Drug Dev Technol 5, 127-136. -Thompson, J.F., Hayes, L.S., and Lloyd, D.B. (1991). Modulation of firefly luciferase stability and impact on studies of gene regulation. Gene 103, 171-177. -Wood, K.V. (1998). The chemistry of bioluminescent reporter assays. Promega Notes 65, 14-20. -Wood, K.V. (1995). Marker proteins for gene expression. Curr Opin Biotechnol 6, 50-58.
Reagents: 50mM Tris acetate, pH 7.5; 10mM Mg acetate; 10uM D-luciferin (Sigma #L9504); 10uM ATP; 0.01% Tween-20; 0.05% BSA; 10nM P. pyralis luciferase (Sigma #L9506) Control compounds used were two known firefly luciferase inhibitors (compounds (2) and (5) in Auld et al., 2010), and DMSO. Assay Summary: Three microliters containing firefly luciferase substrates in buffer (final concentrations: 50mM Tris acetate, pH 7.5, 10mM Mg acetate, 0.01% Tween-20, 0.05% BSA, 10uM D-luciferin, and 10uM ATP) are dispensed into each well of a Greiner white, solid-bottom 1536-well format plate using a flying reagent dispenser (FRD). […]
In the case of `CCc1noc(-c2ccn3c(CNC(=O)c4ccc(OC)c(F)c4)nnc3c2)n1`, the “activity change, negative = inhibition” value is reported as 3.28%.
For `O=C(NCC1Cn2cccc2C(=O)N1Cc1ccccc1)c1ccc(F)cc1` (stereo not drawn), the “activity change, negative = inhibition” value was -1.37%.
For `CC(=O)NC1(C)CN(Cc2ccc(-c3ccc4c(ccn4C)c3)s2)C1`, the Potency was 0.316 µM (active).
With `O=C(NC1CC1)[C@@H]1C[C@H](Oc2cccnc2)CN1C(=O)C1CCC1` the “activity change, negative = inhibition” value was -5.55%.
In the case of `COc1cccc(-c2cc(C(=O)NCc3cc(C)on3)c3c(c2)N(C)CCO3)c1OC`, the “activity change, negative = inhibition” value is reported as -9.08% [at 172 µM].
In the case of `O=C(CC1CCCC1)N1CCOc2ccc(CN3CCc4ccccc4C3)cc2C1`, the “activity change, negative = inhibition” value is reported as -1.27%.
For `Cc1nccn1CC1(CNc2ccncn2)CC1`, the “activity change, negative = inhibition” value was 3.86%.
For `CCOc1ccc(C(=O)N2CCC(Cc3nc(C(C)C)no3)CC2)cc1`, the “activity change, negative = inhibition” value was 13.5%.
In the case of `CC(NC(=O)Cc1cccc(F)c1)C(=O)N1CCN(c2ccccn2)CC1` (stereo not drawn), the “activity change, negative = inhibition” value is reported as -7.86%.
With `CSCc1ccc(C(=O)N[C@H]2[C@@H]3CCO[C@@H]3[C@@H]2C2CCCC2)o1` the “activity change, negative = inhibition” value was -9.79%.
With `O=C(CCCc1ccccc1)N1CCC2(CC1)CC(O)CCO2` (stereo not drawn) the Potency was 5.62 µM (active).
In the case of `COc1ccc(C(=O)NCC(=O)N2CCCCCCNC(=O)CC2c2ccccc2)cn1` (stereo not drawn), the “activity change, negative = inhibition” value is reported as -9.05%.
For `COc1ccc(F)cc1-c1ncc2c(n1)OCCN(CC1CC1)C2=O`, the “activity change, negative = inhibition” value was -5.25% [at 172 µM].
For `Cc1cccc(N2C(=O)CSC23CCN(C(=O)C2CCC2)CC3)c1`, the “activity change, negative = inhibition” value was -11.1%.
`O=C(c1ccc(F)cc1)N1CCC2(CC1)CCN(Cc1cccs1)c1ccccc1O2` was tested, and the “activity change, negative = inhibition” value was -11.7%.
In the case of `CC(=O)N(C1CC1)C1CCOC2(CCN(C(=O)CCc3ccccc3)CC2)C1` (stereo not drawn), the “activity change, negative = inhibition” value is reported as 3.47%.
`Cc1c(-c2ccc(F)cc2)[nH]c2ccc(CNC(=O)c3ccc(CO)o3)cc12` was tested, and the “activity change, negative = inhibition” value was -17.7%.
With `O=C(Nc1ccc([C@@H](O)[C@H]2COCC(=O)N2Cc2ccccc2F)cc1)c1ccccc1` the “activity change, negative = inhibition” value was -24.9% [at 172 µM].
With `Cc1nnn2c(C(=O)NC3CC3)cccc12` the Potency was 7.08 µM (active).
For `COCCNC(=O)[C@H]1C[C@H](Oc2cccnc2)CN1S(=O)(=O)c1cn(C)cn1`, the “activity change, negative = inhibition” value was 0%.
In the case of `O=C(NCc1c[nH]c2ncccc12)c1ccccn1`, the “activity change, negative = inhibition” value is reported as -11% [at 172 µM].
In the case of `COc1ccc(C(=O)NCCC2CCN(C(=O)Nc3cc(F)ccc3F)CC2)cc1`, the Potency is reported as 25.1 µM (active).
For `Nc1nc(C2CC(NC(=O)CCc3nc4ccc(F)cc4[nH]3)C2)cc(=O)[nH]1` (stereo not drawn), the “activity change, negative = inhibition” value was 1.51%.
`CCOC(=O)c1ccc(NC(=O)N2Cc3[nH]cnc3C[C@H]2c2nc(-c3ccc(Cl)cc3)no2)cc1` was tested, and the “activity change, negative = inhibition” value was -15.6%.
In the case of `COc1cccc(-c2nc(N3CCOCC3)cc3c2CN(CC2CC2)C3=O)c1`, the “activity change, negative = inhibition” value is reported as 0.339% [at 172 µM].
`COc1ccc(-c2nc3ccncc3[nH]2)cc1` was tested, and the Potency was 31.6 µM (active).
In the case of `COc1ccc(CN2CCc3oc(C)c(C(=O)NC(C)Cn4ccc(C)n4)c3C2)cc1` (stereo not drawn), the “activity change, negative = inhibition” value is reported as 2.61%.
For `COC(=O)c1cccc2nc([C@H]3CCN(Cc4ccccc4)C3)oc12`, the “activity change, negative = inhibition” value was 11% [at 172 µM].
With `Cc1ccc(C(=O)Nc2ccc(C(O)[C@H]3COCC(=O)N3Cc3ccccc3F)cc2)cc1` (stereo partly drawn) the Potency was 28.2 µM (active).
For `CSc1ccc(CNC(=O)c2noc(-c3ccc(C)cc3)n2)cc1`, the “activity change, negative = inhibition” value was -8.08%.
For `COc1ccc(C)cc1NC(=O)Cn1nc2n(c1=O)CCCC2`, the “activity change, negative = inhibition” value was -4.41%.
In the case of `COc1ccc(-c2cn3c(n2)CO[C@@H](CNCc2ccc(F)c(F)c2)C3)cc1`, the Potency is reported as 35.5 µM (active).
With `CC(c1cccc(-c2cnc(C(=O)O)cn2)c1)N1CCCC1` (stereo not drawn) the “activity change, negative = inhibition” value was 0.674%.
In the case of `O=C(Cn1cccc1-c1nc(-c2ccc(F)cc2)no1)Nc1cc(F)cc(F)c1`, the “activity change, negative = inhibition” value is reported as 11.3%.
With `O=C([C@H]1C[C@H](Oc2cccnc2)CN1C(=O)CCCc1ccccc1)N1CCOCC1` the “activity change, negative = inhibition” value was 4.94%.
With `CC1=C[C@@H](CN2CCOCC2)[C@H](C(C)C)C[C@H]1Cc1nnc(-c2ccc([N+](=O)[O-])cc2)o1` the “activity change, negative = inhibition” value was 5.91%.
`CCOc1ccc(C(=O)N2CCCN(C(=O)C3CC3)c3ccccc32)cc1` was tested, and the “activity change, negative = inhibition” value was 6.96%.
`CN(Cc1ccccc1F)Cc1ccccc1F` was tested, and the “activity change, negative = inhibition” value was 2.39% [at 230 µM].
With `O=C(O)[C@@H]1CN(C(=O)NC2CCCC2)C[C@H]1c1ccccn1` the “activity change, negative = inhibition” value was 0%.
For `CC(=O)N1CCc2[nH]cnc2C12CCN(C(=O)C(C)Oc1ccccc1)CC2` (stereo not drawn), the “activity change, negative = inhibition” value was 3.66%.
With `O=C1c2cnc(-c3ccc(Cl)cc3)nc2OCCN1Cc1ccccc1` the “activity change, negative = inhibition” value was -38% [at 172 µM].
In the case of `Cc1cccc(-c2cccc(NC(=O)C3CCCN(C(=O)CC(F)(F)F)C3)c2)c1` (stereo not drawn), the Potency is reported as 11.2 µM (active).
In the case of `O=C(Cn1nc(-c2ccccc2)n(-c2ccccc2)c1=O)N1C[C@@H]2C[C@H]1CN2`, the “activity change, negative = inhibition” value is reported as -5.15%.
`CCC1=C(C(=O)OC)C(c2ccc(C)cc2C)N2C(CC(=O)N3CCOCC3)=CSC2=N1` (stereo not drawn) was tested, and the “activity change, negative = inhibition” value was -4.47%.
In the case of `Cn1ccc(Nc2cc3c(cn2)CN(CCc2ccccc2)CCN3)n1`, the “activity change, negative = inhibition” value is reported as 3.4% [at 172 µM].
In the case of `Clc1ccc2oc([C@H]3CCN(Cc4ccccc4)C3)nc2c1`, the Potency is reported as 20 µM (active).
With `CC(=O)N1CCc2sc(C(=O)NCc3ccc(F)cc3Cl)cc2C1` the “activity change, negative = inhibition” value was -11%.
With `CN(C)C(C(=O)N1CCC(OCc2cccnc2)CC1)c1cccc(F)c1` (stereo not drawn) the “activity change, negative = inhibition” value was 0.25%.
